Compound activity (PubChem)
Pf growth 48h – inhibits P. falciparum growth in the first generation, 48 h | P. falciparum luciferase growth in erythrocytes, 48 h | Potency, µM (series often up to 28.7 µM), hits mostly inhibitors | actives 5.9% (n = 310,000)
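Luciferase-expressing parasites in RBCs, 2% Hct / 0.1% parasitemia final; RPMI 1640 + 0.5% Albumax; 37 C, 5% CO2, one generation; luminescence read-out, lower signal = inhibition.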
HCV inh – HCV inhibition; Huh7.5.1 HCVcc-Cre infection, luciferase reporter, 44 h; actives 3.4% (n = 340,000); Potency, µM (doses to about 41.8 µM), usual class: inhibitors
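HCVcc-Cre virus at an moi near 0.5 was added right after compound to cells cultured 4 h from seeding (1,000 cells/well). Luciferase activity was determined 44 h later, 15 min after substrate addition at RT.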
AmpC inh no detg – blocks E. coli AmpC beta-lactamase in detergent-free assay. AID 485341. AmpC nitrocefin hydrolysis, absorbance 480 nm, 0.0001% Triton. actives 0.52% (n = 330,000). Potency, µM (series often up to 57.1 µM), most hits filed as inhibitors. P00811; further: nearly all actives have a fitted effect of over 20% in size
Target sequence (P00811 whole entry, looked up): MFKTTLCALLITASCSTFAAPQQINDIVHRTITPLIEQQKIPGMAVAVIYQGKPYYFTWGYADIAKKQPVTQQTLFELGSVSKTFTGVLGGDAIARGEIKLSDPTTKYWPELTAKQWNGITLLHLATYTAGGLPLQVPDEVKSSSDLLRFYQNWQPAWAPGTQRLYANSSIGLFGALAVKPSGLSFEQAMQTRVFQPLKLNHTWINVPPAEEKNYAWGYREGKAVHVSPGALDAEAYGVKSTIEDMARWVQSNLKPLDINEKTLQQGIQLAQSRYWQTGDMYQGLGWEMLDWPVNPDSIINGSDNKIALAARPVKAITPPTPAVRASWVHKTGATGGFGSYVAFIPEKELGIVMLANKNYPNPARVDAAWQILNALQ
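AmpC (5.3 nM in the dispensed reagent) in 20 mM phosphate pH 7.0 with 0.01% (detergent screen) or 0.0001% Triton X-100 was preincubated with compounds for 15 min at room temperature. Nitrocefin was then added from an 800 uM solution, and hydrolysis was followed at 480 nm.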
AmpC detergent – inhibitors of E. coli AmpC beta-lactamase with detergent. P00811. AmpC hydrolysis of nitrocefin, absorbance 480 nm, 0.01% Triton. Potency, µM (titrated, usually from 114 µM), most hits filed as inhibitors. actives 0.041% (n = 370,000). AID 485294; further: nearly all actives have a fitted effect of over 25% in size
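AmpC (5.3 nM in the dispensed reagent) in 20 mM phosphate pH 7.0 with 0.01% (detergent screen) or 0.0001% Triton X-100 was preincubated with compounds for 15 min at room temperature. Nitrocefin was then added from an 800 uM solution, and hydrolysis was followed at 480 nm.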
AMA1 RON2 block – inhibitors of Plasmodium falciparum AMA1-RON2 interaction; AID 720542; actives 0.2% (n = 360,000); Potency, µM (titrated, usually from 58.2 µM), most hits filed as inhibitors; AlphaScreen AMA1-biotinylated RON2 peptide binding; further: nearly all actives have a fitted effect of over 45% in size
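AMA1 (3D7) with his tag at 25 nM final met compounds first, then biotinylated RON2 peptide at 25 nM; detection used donor plus acceptor beads, 10 µg/mL apiece, read by AlphaScreen after 30 min at room temperature.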
Pf growth 96h – inhibits malaria parasite growth, 96 h; Potency, µM (highest dose often 28.7 µM), hits mostly inhibitors; P. falciparum luciferase reporter growth, 96 h; actives 6.9% (n = 320,000)
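96 h incubation, 37 C, 5% CO2, of luciferase-reporter P. falciparum-infected RBCs (2% hematocrit, 0.05% parasitemia final) with test compounds; endpoint luminescence.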
Numbers stand for hits; 0 = inactive; ? = inconclusive; - = no result given; [ ] = remark or other dose. An excerpt weighted towards active compounds, which were near 11% of everything screened. The call rests on the fitted dose curve; in most records, active means well fitted curve in the direction sought with a large enough effect; inconclusive means small, poorly fitted or top-dose-only effect, or another doubt; inactive means no such curve, though single readings can be large; an effect the other way counts as inactive or inconclusive.

SMILES | Pf growth 48h | HCV inh | AmpC inh no detg | AmpC detergent | AMA1 RON2 block | Pf growth 96h
CCOC(=O)C1CCN(C(=O)Nc2ccc3c(c2)nc(C)n3C)CC1 | 0 | 0 | 0 | 0 | 0 | ?
O=C(Nc1cccc(C(=O)N2CCCc3ccccc32)c1)c1ccccc1 | ? | 0 | 0 | ? | 0 | 4.65µM
O=C(Nc1ccc2oc(-c3cccnc3)nc2c1)c1ccc(Br)o1 | - | 0 | 0 | 0 | 0 | ?
CC(C)NC(=S)N/N=C/c1cccs1 | - | 0 | 0 | 0 | 0 | 3.3µM
CCOC(=O)C1=C(CS(=O)(=O)c2ccc(C)cc2)NC(=O)NC1c1ccc(C(C)C)cc1 (centres undefined) | - | - | - | 0 | - | -
COc1ccccc1/C=N/NC(=O)c1cc2c(ccc3ccccc32)o1 | 0 | 0 | 0 | 0 | 0 | 0
CC[C@H](CO)NCCN[C@@H](CC)CO | 0 | - | - | - | - | 0
COC(=O)[C@H](NC(=O)c1cc(-c2ccccc2)nc2ccccc12)c1ccccc1 | - | 35µM | - | - | 0 | -
Cc1c(CC(=O)NCc2ccccc2)c(=O)oc2c(C)c(O)ccc12 | - | - | - | 0 | - | -
CN(C)CCNC(=O)CCCN1C(=O)c2cccnc2Oc2ccc(Cl)cc21 | - | - | - | 0 | - | -
CC(C)C(=O)Nc1cccc(COc2ccc(CN(Cc3ccccc3)C(=O)OC(C)(C)C)cc2)c1 | - | 0.501µM | - | - | 0 | -
CCOC(=O)N1CCC(NC(=O)c2ccc(CS(=O)c3cccc(Cl)c3)o2)CC1 (centres undefined) | 0 | 0 | 0 | 0 | 0 | 9.28µM
O=C(c1ccc(CS(=O)c2cccc(Cl)c2)o1)N1CCN(c2ccccn2)CC1 (centres undefined) | ? | 0 | 0 | 0 | 0 | 7.38µM
CC(C)(CN1CCN(Cc2ccccc2)CC1)NS(=O)(=O)c1ccccc1 | 0 | 0 | 0 | 0 | 0 | 0
COC(=O)C1CCN(C(=O)COC(=O)c2cc(-c3ccccc3)nc3ccc(OC)cc23)CC1 | 13µM | 0 | 0 | 0 | 0 | ?
CCOC(=O)c1sc(=S)n(-c2ccc(Cl)cc2)c1C | 5.2µM | 0 | 0 | 0 | 0 | ?
O=C1CN(C(=O)COc2ccccc2Cl)c2ccccc2N1 | ? | 0 | 0 | 0 | 0[11.6 µM] | ?
COc1ccc(CCNC(=O)C(C)SCc2ccccc2)cc1 (centres undefined) | 0 | 0 | 0[2.29 µM] | 0 | 0 | 0
c1ccc(Cn2c(CN3CCCC3)nc3ccccc32)cc1 | ? | 0 | 0 | ? | ? | 9.3µM
CC1CCCCN1CCCNC(=O)c1cc(Sc2cccc(Cl)c2)nc2ccccc12 (centres undefined) | - | - | - | 0 | - | -
Cc1ccccc1OCC(O)Cn1c2ccccc2c2ccccc21 (centres undefined) | 8.28µM | 7.94µM | 0 | 0 | 0 | 11.7µM
CCCN(CCC)S(=O)(=O)c1cccc(-c2csc(C)n2)c1 | 10.4µM | 0 | 0 | 0 | 0 | ?
CC(C)Oc1ccc(CNC(=O)c2ccc3c(c2)nc2n3CCOC2)cc1 | - | - | - | 0 | - | -
O=C1CN(C(=O)CCCc2c[nH]c3ccccc23)c2ccccc2N1 | 9.3µM | 0 | 0 | ? | 0 | -
Clc1ccc(SCCCCN2CCNCC2)cc1 | ? | ? | 0 | 0 | ? | 12µM
SMILES | Pf growth 48h | HCV inh | AmpC inh no detg | AmpC detergent | AMA1 RON2 block | Pf growth 96h
COc1ccc(COCC(CC(C)C)N2CCN(C(=O)c3cccc(C(F)(F)F)c3)CCC2=O)cc1 (centres undefined) | 10µM | 0 | 0 | 0 | 0 | ?
COc1ccc(CC(=O)Nc2nnc(C(C)(C)C)s2)cc1OC | 0 | ? | 0 | 0 | 0 | 4.7µM
CCOc1cc(CNc2ccc(CNc3ncn[nH]3)cc2)ccc1OCc1ccccc1 | ? | ? | 0 | 0 | 0 | 13µM
CCNC(=O)c1ccc2nc(CCc3ccccc3)oc2c1 | - | - | - | 0 | - | -
COc1ccc(NC(=O)Cn2nc(C)c3c(C)n(-c4ccccc4)nc3c2=O)cc1OC | - | - | - | 0 | - | -
Cc1cc(/C=C(/C#N)c2nc3ccccc3[nH]2)c(C)n1-c1ccccc1C(=O)O | 8.3µM | 0 | 0 | 0 | 0 | 0
